Bioassay records from PubChem BioAssay.
IL-1B inflam inh = blocks inflammasome-driven IL-1 beta release; THP-1 LPS/ATP IL-1B secretion, AlphaLISA, 16 h; hits give low values; activity change, % at 57.5 µM; 360,000 compounds, 4.7% hits; AID 743279; in the data active = activity change below about -50%; inconclusive = mostly about -30% to -49%; note: % is set by controls: 0 for no effect and ±100 for the full control effect
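Secreted IL-1B measured by AlphaLISA bead assay after 16 h compound exposure of THP-1 cells; compounds (final up to 57.5 uM) added 1 h before LPS (250 ng/mL) and ATP (1.25 mM) stimulation; lower signal means less secretion.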
DT40 TDP1 no CPT = qHTS for Inhibitors of human tyrosyl-DNA phosphodiesterase 1 (TDP1): qHTS in cells in absence of CPT. DT40 Tdp1-/- hTDP1 cells, no CPT, ATP luminescence, 48 h. Potency, µM (highest dose often 46.2 µM), for inactives: at the highest dose activity change, negative = growth inhibition, actives largely listed as inhibitors. 420,000 compounds, 15% hits; note: potency is the fitted concentration of half-maximal effect; % is set by controls: 0 for no effect and ±100 for the full control effect; nearly all actives have a fitted effect of over 55% in size
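Readout: luminescence from CellTiter-Glo after 30 min in the dark at RT. Cells: DT40 Tdp1-/- with stable hTDP1, 400/well. Exposure: compounds alone, ≥48 hr, 37 °C.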
TDP1 cell CPT = growth inhibition of DT40 Tdp1-/-;hTDP1 cells with camptothecin (screen for TDP1 inhibitors); chicken DT40 Tdp1-/-;hTDP1 cells + 20 nM CPT, ATP luminescence, 48 h; Potency, µM (doses to about 46.2 µM), inactives show at the top dose activity change, negative = growth inhibition, hits mostly inhibitors; 420,000 compounds, 12% hits; AID 686979; note: potency is the fitted concentration of half-maximal effect; % is set by controls: 0 for no effect and ±100 for the full control effect; nearly all actives have a fitted effect of over 55% in size
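Chicken DT40 Tdp1-/- cells complemented with human TDP1, 400 cells/well, exposed to compounds plus 20 nM camptothecin for at least 48 h at 37 C; viability read as ATP content by CellTiter-Glo luminescence.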
TDP1 block = inhibitors of human tyrosyl-DNA phosphodiesterase TDP1; Potency, µM (titrated, usually from 130 µM), for the others: at the highest dose activity change, negative = inhibition, hits mostly inhibitors; recombinant TDP1, AlphaScreen DNA substrate cleavage; 350,000 compounds, 0.28% hits; AID 485290; Q9NUW8; note: potency is the fitted concentration of half-maximal effect; % is set by controls: 0 for no effect and ±100 for the full control effect; nearly all actives have a fitted effect of over 40% in size
Target sequence (Q9NUW8 whole entry, looked up): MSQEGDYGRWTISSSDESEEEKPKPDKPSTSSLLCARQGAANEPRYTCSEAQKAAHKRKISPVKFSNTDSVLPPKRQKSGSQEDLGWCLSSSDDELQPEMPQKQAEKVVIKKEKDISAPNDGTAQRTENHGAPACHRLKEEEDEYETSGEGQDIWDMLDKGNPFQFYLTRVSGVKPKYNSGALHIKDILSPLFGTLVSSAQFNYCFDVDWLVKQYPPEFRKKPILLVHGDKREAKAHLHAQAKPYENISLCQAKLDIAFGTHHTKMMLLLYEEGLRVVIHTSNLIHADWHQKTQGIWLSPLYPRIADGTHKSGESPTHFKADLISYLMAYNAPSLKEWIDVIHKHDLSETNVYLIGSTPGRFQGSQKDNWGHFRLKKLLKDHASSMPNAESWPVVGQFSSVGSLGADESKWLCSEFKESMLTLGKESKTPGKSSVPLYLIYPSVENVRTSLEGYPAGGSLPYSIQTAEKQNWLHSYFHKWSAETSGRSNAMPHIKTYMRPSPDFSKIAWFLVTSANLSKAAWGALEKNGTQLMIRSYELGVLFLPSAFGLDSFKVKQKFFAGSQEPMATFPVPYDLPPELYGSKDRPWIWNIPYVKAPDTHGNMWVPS
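Steps: enzyme plus compound, 15 min RT; add biotin/phosphotyrosine-FITC oligonucleotide (15 nM final), react 5 min; add donor/acceptor beads (10 ug/ml final), 10 min; read AlphaScreen. Tdp1 at 1 nM final.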
HepG2 viability = counter-screen for TGF-b inhibitors: cytotoxicity in HepG2 cells; HepG2 CAGA-GFP viability, ATP luminescence, 18 h; AID 588856; Potency, µM (top dose mostly 46.1 µM), for the others: at the highest dose activity change, negative = cytotoxicity, most hits filed as cytotoxic; 410,000 compounds, 0.76% hits; note: potency is the fitted concentration of half-maximal effect
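HepG2 CAGA-GFP cells (1000/well, DMEM with 1% FBS) received compound, then TGF-beta at 500 pg/mL final, and were incubated 18 hours at 37 degrees C. Viability was read by CellTiter-Glo luminescence. Media-only wells were set as complete cell-killing and DMSO as no toxicity.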
TGFb SMAD3 inh = TGF-b pathway inhibition; Potency, µM (doses to about 46.1 µM), without a hit: at the highest dose activity, negative = inhibition, hits mostly inhibitors; HepG2 CAGA-GFP TGF-b/SMAD3 reporter, GFP fluorescence, 18 h; TGF-beta stimulated, 500 pg/mL final; AID 588855; 410,000 compounds, 1.2% hits; note: potency is the fitted concentration of half-maximal effect; % is set by controls: 0 for no effect and ±100 for the full control effect; nearly all actives have a fitted effect of over 65% in size
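GFP signal (ex488/em500-530) from TGF-beta-stimulated HEPG2 CAGA-GFP cells, 500 pg/mL final, 18 h at 37 degrees C in DMEM plus 1% FBS, normalized to unstimulated and DMSO-stimulated controls.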
Numbers without * were called inactive; ? = inconclusive; nt = not tested or not shown; ! = not active in a repeat; [ ] = remark or other dose. Compounds with a hit are over-represented: about 18% of the library has one in this group of screens. Unless noted, calls come from the whole dose curve; as a rule, active = well fitted curve in the direction sought with a large enough effect; inconclusive = small, poorly fitted or top-dose-only effect, or another doubt; inactive = no such curve, though single readings can be large; an effect the other way counts as inactive or inconclusive.

SMILES | IL-1B inflam inh | DT40 TDP1 no CPT | TDP1 cell CPT | TDP1 block | HepG2 viability | TGFb SMAD3 inh
CCOC(=O)c1ccccc1NC1(c2ccc(OC)cc2)C(=O)c2ccccc2C1=O | nt | ? | -23% | 4% | 5% | -39%
O=C(NCc1ccc2c(c1)CCN2C(=O)c1ccc(F)cc1)c1ccco1 | nt | ? | 21µM* | 1% | -3% | -2%
O=C(N/N=C/c1cn(-c2ccccc2)nc1-c1cccs1)c1ccc(Cl)cc1 | -29 | ? | ? | 4% | -27% | ?
COc1ccc(CCN2C(=O)COc3ccccc3C2C(=O)NCc2ccccc2)cc1OC (stereo not given) | -10 | -4% | -3% | nt | nt | nt
COC(=O)c1ccc(CNC(=O)COC(=O)/C=C/c2cc(OC)c(OC)c(OC)c2)cc1 | 20 | -5% | -1% | 1% | -3% | -5%
O=C(Nc1ccccc1C(=O)NCCc1ccc(O)cc1)c1ccco1 | -7 | 2% | ? | nt | -3% | -6%
Cc1cccc(NC(=O)COc2nsnc2N2CCOCC2)c1 | -2 | -11% | -8% | 7% | -14% | -7%
c1ccc(Nc2nc3ccccc3n3cnnc23)cc1 | 34 | -25% | -26% | 0% | 17% | -2%
C#Cc1cccc(Nc2ncnc3cc(OCCOC)c(OCCOC)cc23)c1 | nt | 13µM* | ? | 6% | nt | nt
CCN(CC)S(=O)(=O)c1ccc(N2CCOCC2)c(NC(=O)CCOc2ccccc2)c1 | -10 | 15µM* | ? | -6% | 7% | -1%
COc1cc(CC(NC(C)=O)C(=O)NC2CCN(C(=O)Nc3ccc(C)cc3)CC2)cc(OC)c1 (stereo not given) | 18 | 21% | -1% | nt | 1% | -14%
Cc1cc(N2CCN(c3nc(-c4ccccc4)cs3)CC2)c2ccccc2n1 | ? | 21µM* | 23µM* | 4% | 4% | -20%
O=C(Nc1ccncc1)OCc1ccccc1 | -16 | 21µM* | ? | nt | -5% | -12%
Cc1ccc2nc(N(CCCN(C)C)C(=O)COc3ccc(Cl)cc3)sc2c1 | -28 | 21µM* | ? | 9% | -95% | ?
Cc1ccc(OCCCC(=O)N(C)CC(=O)Nc2ccccc2Br)cc1 | -55* | -18% | -13% | -16%[0.505 µM] | -1% | -2%
COc1ccc(CC2S/C(=N/N=C/c3ccc(O)cc3)NC2=O)cc1 (stereo not given) | 4 | -18% | 5% | 0% | 20% | 35%
C[n+]1nc(Nc2ccccc2)sc1-c1ccc(O)cc1 | -15 | -29% | ? | nt | -22% | -3%
COc1cccc2cc(C(=O)NCc3ccc(Cl)cc3)c(=O)oc12 | 4 | ? | 3% | -2%[0.0935 µM] | -13% | -4%
CCOc1ccc(OCCC(=O)OCC(=O)N2CCN(c3ccc(OC)cc3)CC2)cc1 | 12 | -25% | -22% | -12% | 6% | -8%
O=S(=O)(c1ccc2c(c1)OCCO2)N1CCN(S(=O)(=O)c2ccc3c(c2)OCCO3)CC1 | nt | nt | nt | 0% | nt | nt
N=c1n(CC(=O)c2cccc([N+](=O)[O-])c2)c2ccccc2n1Cc1ccccc1 | -104* | 21µM* | 16µM* | 2% | -34% | -7%
CCN1CCCC1CNCc1cc2ccc(SC)cc2nc1-c1cc(OC)ccc1OC (stereo not given) | nt | -7% | -6%[9.04 µM] | nt | nt | nt
COCCNC(=O)C1(C)CCCN(Cc2ccc(Cl)c(Cl)c2)C1 (stereo not given) | 14 | 16µM* | 21µM* | nt | -9% | 1%
Cc1cccc(OCC(=O)Nc2ccc(N3CCN(C(=O)c4ccco4)CC3)cc2)c1C | 28 | ? | ? | 5% | -17% | -2%
CC(=O)O[C@]1(C(C)=O)CC[C@H]2[C@@H]3C[C@H](C)C4=CC(=O)CC[C@]4(C)[C@H]3CC[C@@]21C | ? | 16µM*! | 18µM* | 5% | -20% | 8%
SMILES | IL-1B inflam inh | DT40 TDP1 no CPT | TDP1 cell CPT | TDP1 block | HepG2 viability | TGFb SMAD3 inh
O=C(C[C@H]1C(=O)N(Cc2ccccc2)C[C@@H]1Cc1ccccc1)Nc1ccc(Br)cc1 | -12 | ? | -24% | nt | -60% | ?
O=C(NCCCO)C(=O)c1c(-c2ccccc2)cc2ccccn12 | 5 | -5% | 0% | -3% | -16% | -12%
Cc1ccc(-c2cc(C(=O)N/N=C/C(Br)=C/c3ccccc3)n[nH]2)o1 | ? | 10µM* | 12µM* | 10% | 2% | -18%
Cc1ccc(NC(=O)c2oc3ccc(S(=O)(=O)N4CCC5(CC4)OCCO5)cc3c2C)cc1C | 0 | ? | 8.2µM*! | 10% | -1% | -16%
O=C(Nc1cc(C(F)(F)F)ccc1Cl)C(Sc1cccc[n+]1[O-])c1ccccc1 (stereo not given) | -96* | 4.6µM* | 4.6µM* | -3% | -7% | ?
CCOC(=O)COc1ccc(Br)cc1/C=C/c1[nH]c(=O)[nH]c(=O)c1[N+](=O)[O-] | -63* | ? | -3% | -5% | -72% | ?
C=CC(COCc1ccccc1)N([C@@H](Cc1ccccc1)C(=O)OC)S(=O)(=O)c1ccccc1Br (stereo not given in full) | 12 | 23µM* | ? | -1% | -20% | ?
CNc1nc(-c2cccc(NS(C)(=O)=O)c2)nc2ccccc12 | nt | -5% | -23% | nt | nt | nt
CCOc1ccccc1NC(=O)C1CCN(S(=O)(=O)c2c(C)noc2/C=C/c2ccco2)CC1 | nt | 18µM* | ? | 5% | -14% | ?
CCOc1ccc(CNC(=O)C2CCCN(S(=O)(=O)N(C)c3ccc(F)cc3)C2)cc1OC (stereo not given) | nt | 13µM* | 15µM* | 1% | -20% | ?
O=C(COC(=O)Cc1ccc(Br)cc1)NCc1ccccc1 | 22 | -18% | -22% | nt | -3% | 15%
O=C1C[C@@H](O)[C@@H](O)[C@H]2[C@@H]3C(=O)N(C[C@@H]4CCCO4)C(=O)[C@@H]3CC[C@H]12 | nt | nt | nt | 8%[21 µM] | nt | nt
C=CCn1c2ccccc2c(=O)c2cc(C#CC[C@@H](C)O)ccc21 | -67* | 10µM* | 8.2µM* | -7% | -10% | -11%
O=C(Nc1nc(-c2cc3ccccc3oc2=O)cs1)c1ccco1 | 1 | ? | ? | -6% | -52% | -30%
Cc1cc(C)c(C)c(C(=O)c2ccccc2C(=O)O)c1C | 34 | 3.3µM* | 3.7µM* | 0% | 1% | -10%
